From PubChem BioAssay
TRHR agonist – qHTS for Small Molecule Agonists and Allosteric Enhancers of Human TRH Receptor: Primary Screen for Agonists; 360,000 tested, 0.18% active; AID 493084, 2011; Thyrotropin-releasing hormone receptor (Homo sapiens), P34981; TRHR cells, calcium flux fluo-8, FDSS agonist mode; activation, % at 2 µM; in the data active = activation above about 30%; note: 0% is about no effect
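Read-out: compound-evoked intracellular calcium rise in TRHR cells, fluo-8 dye, kinetic FDSS fluorescence at 1 s/cycle following a 10-cycle baseline. Cells cultured overnight before dye loading (30 min–1.5 h, RT).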
TRHR enhancer – qHTS for Small Molecule Agonists and Allosteric Enhancers of Human TRH Receptor: Primary Screen for Enhancers | Thyrotropin-releasing hormone receptor (Homo sapiens), P34981 | 360,000 tested, 0.66% active | AID 493056, 2011 | TRHR cells, fluo-8 calcium fluorescence, EC20 TRH enhancement | enhancement, % at 2 µM; in the data active = enhancement above about 30%; note: 0% is about no effect
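TRHR-expressing cells loaded with fluo-8 calcium dye were read kinetically (ex 480/em 530) during compound addition, then stimulated with an EC20 of TRH (10 nM final). Enhancement of the Gq-mediated intracellular calcium response was scored.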
TRPML1 agonist – qHTS for Agonists of the Human Mucolipin Transient Receptor Potential 1 (TRPML1); TRPML1-expressing cells, Ca2+ dye fluorescence, FDSS; activation, % (no concentration beside the values); 410,000 tested, 0.12% active; in the data active = activation above about 50%; inconclusive = mostly about 30% to 49%; note: 0% is about no effect
Target sequence (Q9GZU1 whole entry, looked up): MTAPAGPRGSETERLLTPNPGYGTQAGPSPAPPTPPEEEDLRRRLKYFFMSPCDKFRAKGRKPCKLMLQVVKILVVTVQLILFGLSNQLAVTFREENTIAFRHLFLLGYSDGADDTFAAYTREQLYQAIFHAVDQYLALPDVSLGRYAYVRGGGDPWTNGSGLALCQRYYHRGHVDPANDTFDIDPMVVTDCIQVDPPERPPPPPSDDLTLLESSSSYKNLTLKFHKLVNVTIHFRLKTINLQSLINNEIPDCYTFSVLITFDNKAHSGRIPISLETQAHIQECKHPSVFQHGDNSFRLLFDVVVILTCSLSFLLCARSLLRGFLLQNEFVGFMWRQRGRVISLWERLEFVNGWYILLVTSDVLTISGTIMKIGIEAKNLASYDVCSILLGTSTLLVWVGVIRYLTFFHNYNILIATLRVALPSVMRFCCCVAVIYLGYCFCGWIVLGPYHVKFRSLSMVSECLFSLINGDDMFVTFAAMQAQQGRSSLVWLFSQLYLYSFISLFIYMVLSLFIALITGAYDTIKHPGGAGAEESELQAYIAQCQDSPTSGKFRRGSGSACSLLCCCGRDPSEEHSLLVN
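TRPML1-DL cells, Tet-induced overnight (~16 h, 37 degrees C), loaded 45-90 min at room temperature with Ca8 no-wash calcium dye plus quencher. FDSS fluorescence: 10 s baseline, compound pin-transfer, 110 s agonist read, then EC80 54-4 (4uM final) and 110 s antagonist read.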
hERG WT inh – qHTS for Inhibitors of KCHN2 3.1: Wildtype qHTS. Voltage-gated inwardly rectifying potassium channel KCNH2 (Homo sapiens), Q12809. U2OS, BacMam KCNH2, thallium flux FluxOr; active compounds read low. activity change, % at 1.84 µM. 340,000 tested, 0.37% active;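 active = maximum activity change below -70%; inconclusive = maximum activity change between -70% and -50%; inactive = maximum activity change above -50%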; note: % is set by controls: 0 for no effect and ±100 for the full control effect
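U2OS cells were transduced with wild-type KCNH2 virus (2.03 x 10^8 / mL) for 4 h at room temperature, then cultured overnight at 37 C. Thallium flux was read with FluxOr dye. Rate constants were normalized to DMSO controls.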
KCNH2 3.1 block – qHTS for Inhibitors of KCHN2 3.1: Mutant qHTS; Potassium voltage-gated channel subfamily H member 2, brain isoform KCNH2 3.1 (human); U2OS KCNH2 3.1, thallium flux FluxOr; active compounds read low; activity change, % (tested at about 1.8 µM); 340,000 tested, 0.95% active; AID 720553, 2013;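 active = maximum activity change below -70%; inconclusive = maximum activity change from -70% to -50%; inactive = maximum activity change above -50%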;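 note: thallium influx rate constant from kinetic fluorescence after stimulation buffer; % is set by controls: 0 for no effect and ±100 for the full control effect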
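We transduce U2OS cells with the mutant 3.1 virus, culture them overnight, load FluxOr with Red40 quencher for 45 min, then add stimulation buffer and read kinetically for 2 min to derive a normalized rate constant.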
TRPML1 inh – qHTS for Inhibitors of the Human Mucolipin Transient Receptor Potential 1 (TRPML1) | 390,000 tested, 0.02% active | TRPML1-inducible cells, Ca2+ dye fluorescence, FDSS; active compounds read low; inhibition of EC80 agonist-evoked calcium signal | Mucolipin-1 (Homo sapiens), Q9GZU1 | activity change, negative = inhibition, % (concentration not given with the values); in the data active = activity change below about -50%; inconclusive = between about -30% and that limit;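 note: stimulus is agonist 54-4 at its EC80 concentration; % is set by controls: 0 for no effect and ±100 for the full control effect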
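Calcium fluorescence in TRPML1-DL cells induced overnight with Tet: a 110 s read after compound pin addition, then a 110 s antagonist read after challenge with 54-4 at 4 uM final (EC80).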
Starred values were filed as active, the others as inactive; i = inactive; ? = inconclusive; / = not tested or not shown. In the library only some 1.7% were active in any assay of this set; here they are far more common.

SMILES | TRHR agonist | TRHR enhancer | TRPML1 agonist | hERG WT inh | KCNH2 3.1 block | TRPML1 inh
CCOc1ccc(NC(=O)N2CCC(n3nnc4ccccc43)CC2)cc1 | 0 | 1 | -1 | i | -83* | 0
Cc1noc(C)c1-c1nc(CSc2ccccc2)no1 | 0 | 3 | 2 | 22 | -10 | -4
CCCCn1c(N)c(N(CCOC)C(=O)CC2CCCCC2)c(=O)[nH]c1=O | / | / | 1 | -4 | 0 | -2
Cc1ccc(N2CCN(C(=O)Nc3cccc([N+](=O)[O-])c3)CC2C)cc1 (centres undefined) | 2 | -4 | 6 | -77* | -74* | -5
CCOc1cc(C(=O)Nc2ccc3oc(-c4ccc(CC)cc4)nc3c2)cc(OCC)c1OCC | 1 | 36* | 2 | / | / | -20
Cc1nnc(NC(=O)C2CSC3(C)CCC(=O)N23)s1 (centres undefined) | 0 | 0 | 2 | -14 | 14 | 34
Cc1cc2c(s1)c1cnn(Cc3ccc(F)cc3Cl)c(=O)c1n2C | 0 | 4 | / | / | / | /
CCOC(=O)C1=CCN(S(=O)(=O)c2ccc(Cl)cc2)C1c1ccc(C)cc1 (centres undefined) | / | / | 3 | / | / | 2
CCCC(=O)N1CCC(Cc2ccccc2)CC1 | -1 | -9 | 0 | -1 | 9 | 44
CCc1ccccc1NC(=O)Cn1nc(C(F)(F)F)c2c1CCCC2 | -1 | 4 | 1 | / | / | 10
CCOc1cc(S(=O)(=O)N2CCN(c3ccc(F)cc3)CC2)c(OCC)cc1-n1cnnn1 | 0 | -2 | 0 | -76* | -79* | 12
CCCN(CCC)CCCNC(=S)Nc1ccc2nc(N3CCN(C)CC3)cc(C)c2c1 | 0 | 2 | 0 | 15 | -109* | -3
O=C(c1cccs1)N(Cc1ccco1)c1ccc(O)cc1 | / | / | -1 | / | / | /
COc1cccc(C(=O)NNC2=C(C(=O)C(F)(F)F)CCC2)c1 | 0 | 33* | 0 | -2 | -3 | 1
COc1cc(C(=O)NC(=S)Nc2ccc(NC(=O)c3ccco3)cc2)cc(OC)c1OC | 0 | 6 | 2 | 1 | -83* | 2
CC(NC(=O)C(=O)N1CCCCC1)C(c1cccs1)N1CCN(c2ccccc2F)CC1 (centres undefined) | 0 | 4 | 0 | -1 | -9 | -5
COc1ccc(OC)c(NC(=O)c2c(NCc3ccc(N(C)C)cc3)sc3c2CCCC3)c1 | 0 | 4 | 1 | / | / | -3
COc1ccc(NS(=O)(=O)c2cc(NC(=O)c3cc(=O)c4ccccc4o3)ccc2OC)cc1 | 0 | 34* | 0 | 12 | -6 | 7
Cc1nn2c(N3CCCC3)c3c(nc2c1-c1ccccc1)CCC3 | -1 | -2 | 1 | 6 | 3 | 11
Cc1cc(C)cc(N(CC(=O)NCc2ccco2)C(=O)CCC(=O)Nc2nccs2)c1 | 0 | 1 | 0 | 6 | -72* | 12
COc1cc(NC(=O)c2cc(-c3ccco3)on2)c(OC)cc1Cl | 0 | -6 | 0 | -26 | -81* | 8
CC1CCN(c2ccc(-c3cccc(NS(=O)(=O)c4ccc(F)cc4F)c3)nn2)CC1 | 0 | 4 | 0 | / | / | -2
CC1=C(C(=O)N2CCN(c3ccc(Cl)cc3)CC2)C2(CCC(C)CC2)OC1=O (centres undefined) | -1 | 50* | 3 | / | / | 75
Cc1ccc2nc(NC(=O)Cn3nc(C)c([N+](=O)[O-])c3C)sc2c1 | -1 | 3 | 1 | -8 | -94* | -8
S=C1NCN(Cc2ccco2)CN1 | 0 | 41* | 0 | 4 | 7 | -5
SMILES | TRHR agonist | TRHR enhancer | TRPML1 agonist | hERG WT inh | KCNH2 3.1 block | TRPML1 inh
CCCc1nc(SC)[nH]c(=O)c1C | 0 | 34* | 1 | 0 | 9 | 17
Cc1ccc(C(=O)N/C(=C\c2ccc(-c3ccc(Cl)cc3)o2)C(=O)NCCCN(C)C)cc1 | 1 | -3 | -1 | -83* | ? | -6
Cc1nnsc1C(=O)N/N=C/c1ccc2ccccc2c1O | 65* | 15 | ? | -4 | -10 | -12
CC(C)C[C@H]1CNC(=S)N1CC1CCN(CCCCc2ccccc2)CC1 | / | / | -1 | 12 | -71* | 34
CC(=O)Oc1ccc(C(=O)Nc2ccc(C3(C#N)CCCC3)cc2)cc1 | 1 | -4 | 0 | -17 | -7 | -14
COc1cccc(C(NC(C)=O)c2ccc3cccnc3c2O)c1 (centres undefined) | 0 | 2 | 0 | -82* | -5 | 16
COC(=O)c1cccc(NC(=O)CSc2nnc(C)o2)c1 | 0 | -3 | 0 | 7 | -1 | -5
CC(C)c1ccc(/C=N/NC(=O)c2nnn(-c3nonc3N)c2CN(C)C2CCCCC2)cc1 | 0 | 21 | 1 | -10 | -24 | -9
CNCc1c(OCc2ccc(F)cc2)ccc2ccccc12 | 0 | 1 | 0 | 10 | 8 | 6
Cc1ccc(C(=O)CNc2ccc(Cl)cc2)cc1 | 1 | 3 | 0 | 13 | -79* | 18
CN(C)C1=NC[C@H](Cc2ccccc2)N1CCCC1CCCC1 | 0 | -1 | 1 | -32 | -102* | 42
CN(C)C1=NC[C@H](Cc2ccccc2)N1CCCC1CCCCC1 | 0 | 5 | 1 | -44 | ? | -9
Cc1noc(C)c1S(=O)(=O)N(C)C[C@H]1Oc2c(NC(=O)Nc3ccccc3)cccc2C(=O)N([C@H](C)CO)C[C@@H]1C | / | / | 0 | -124* | 10 | 15
CSc1ccccc1NC(=O)c1ccco1 | 0 | -8 | 0 | -281* | 27 | 4
COc1cc(O)c(C(CCN2CCN(c3ccccc3)CC2)c2ccc3c(c2)OCO3)c(OC)c1 (centres undefined) | -1 | 4 | 2 | ? | -90* | -12
